A selection: hits, their analogues and other compounds. The true share with any hit is near 2.6%.
LMP1 NFkB inh = EBV LMP1-driven NF-kappaB luciferase reporter inhibitors, primary screen, cell-based, luminescence, single point; actives 0.69% (n = 350,000); LMP1-induced NF-kappaB luciferase reporter cells; inhibition, % at 12.5 µM; in the data active = inhibition above about 41%;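 note: 0% = neutral control wells and 100% = reference inhibitor control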
HSP90 inh = HSP90 inhibitors, primary screen, cell lysate, luminescence | Heat shock protein HSP 90 (rabbit reticulocyte lysate; luciferase refolding) | Rabbit reticulocyte lysate, luciferase refolding luminescence, 3 h | inhibition, % at 5.6 µM | actives 0.91% (n = 290,000);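 active = inhibition above the screen-wide mean plus 3 SD, computed separately per campaign, cut at about 16% in these data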;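 note: 0% = DMSO wells and 100% = 60 µM geldanamycin wells; inhibitors lower the luminescence because luciferase stays unfolded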
LGR2 inh = inhibitors of bursicon-induced LGR2 CRE-luciferase signal, primary screen, cell-based, HEK293, CRE-luciferase reporter, bursicon stimulation | Drosophila bursicon receptor LGR2 (rickets) | bursicon-stimulated, 4 h | inhibition, % at 9.99 µM | AID 720647, 2013 | actives 0.35% (n = 380,000);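 active = drop in luminescence signal, shown as inhibition above about 50% in the replicate tests, limit read from the data, passing the limit was not always enough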;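 note: agonist challenge used bursicon conditioned medium at about half maximal strength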
aDG glyco up = activators of alpha-DG glycosylation, primary screen, uHTS, Pro5-aDG cells, AlphaScreen; alpha-DG glycosylation AlphaScreen (IIH6); 0% Pro5, 100% B10-LARGE cell signal; activation, % at 10 µM; actives 0.22% (n = 360,000);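 active = activation of at least 8% versus controls, or a plate z-score of at least 8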;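 note: Pro5 are CHO cells carrying HIG-tagged alpha-DG that lacks glycosylation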
TROY NFkB inh = inhibitors of TROY-driven NF-kB signaling, primary screen, Q293 LMP1-TROYcd cells, NF-kB luciferase, uHTS; Q293 LMP1-TROYcd NF-kB luciferase reporter, 4 h; inhibition, % at 10 µM; actives 0.98% (n = 360,000); AID 1347056, 2019;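 active = compounds whose plate-normalised and pattern-corrected inhibition of the luciferase reporter signal at the single screening dose is 50% or more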
TWEAK-Fn14 inh = inhibitors of TWEAK-Fn14 signaling, primary screen, luciferase reporter cells, uHTS. TWEAK-stimulated Fn14 reporter cells, luciferase luminescence, 8 h. inhibition, % at 10 µM. actives 2% (n = 360,000). AID 1159606, 2016; in the data active = inhibition above about 50%
Active calls of the source: *.

Results for O=C(N[C@H]1C=C[C@H](CC(=O)N2CCOCC2)O[C@H]1CO)c1cccc(F)c1 ?
LGR2 inh: 2.2

How did N#C[C@H]1[C@@H](c2ccc(C3=CCCC3)cc2)[C@H](CO)N1C(=O)Cc1ccncc1 do in these assays?
LGR2 inh: -1.5

Results for C=CCn1c(SCC(=O)N2CCCCCC2)nc2ccccc2c1=O ?
LMP1 NFkB inh: 4.2; HSP90 inh: -2.4; LGR2 inh: -8.8; aDG glyco up: 0.1; TROY NFkB inh: 2.5; TWEAK-Fn14 inh: 72.5*

What do the screens show for `CC(C)COc1ccc(-c2nn(-c3ccccc3)cc2/C=C2/SC(=S)N(CC(=O)O)C2=O)cc1`?
LMP1 NFkB inh: 5.1; HSP90 inh: -5.5; LGR2 inh: 5.7; aDG glyco up: -0.1; TROY NFkB inh: 87.7*; TWEAK-Fn14 inh: -14.9

Results for Nc1cc(=O)[nH]c(SCc2cccc3ccccc23)n1 ?
LMP1 NFkB inh: 4.7; HSP90 inh: -2.8; LGR2 inh: -0.4; aDG glyco up: 0.1; TROY NFkB inh: 16.8; TWEAK-Fn14 inh: -8.7

How did S=C(NCCC(c1ccccc1)c1ccccc1)Nc1cccc(Cl)c1 do in these assays?
LMP1 NFkB inh: -15.3; HSP90 inh: -0.6; aDG glyco up: -0.1; TROY NFkB inh: 61.9*; TWEAK-Fn14 inh: 28.9

How did N#C[C@@H]1[C@@H](c2ccccc2-c2cccc(F)c2)[C@H](CO)N1C(=O)C1CCCCC1 do in these assays?
LGR2 inh: 2.4

How did N#C[C@H]1[C@H](c2ccccc2)[C@@H](CO)N1C(=O)Nc1cccc(F)c1 do in these assays?
LGR2 inh: -14.5

Results for COc1ccccc1-c1c(C)c(C)nc(N)c1C#N ?
LMP1 NFkB inh: -19.1; HSP90 inh: 0.5; aDG glyco up: 0.3; TROY NFkB inh: -10.0; TWEAK-Fn14 inh: -1.5

Results for CCOC(=O)/C=C/C(=O)Nc1cc(S(=O)(=O)Nc2ccc(OC)cc2)ccc1N1CCOCC1 ?
LMP1 NFkB inh: -20.8; LGR2 inh: -5.0; aDG glyco up: 0.0; TROY NFkB inh: 24.8; TWEAK-Fn14 inh: 56.4*

How did C/C=C/c1ccc(C2[C@H]3CNC[C@@H]2N3S(=O)(=O)Cc2ccccc2)cc1 (some centres not stated) do in these assays?
LGR2 inh: 1.2

Results for C[C@@H]1CN([C@@H](C)CO)C(=O)Cc2cc(NC(=O)NC3CCCCC3)ccc2O[C@H]1CN(C)S(=O)(=O)c1ccccc1 ?
LGR2 inh: 13.2

How did CN(CC(=O)NCCCN1CCOCC1)S(=O)(=O)c1ccc(Br)cc1 do in these assays?
LMP1 NFkB inh: 0.0; HSP90 inh: 4.1; aDG glyco up: -0.1; TWEAK-Fn14 inh: 63.1*

What do the screens show for `CC(=O)c1ccc(N2CCN(c3ccnc4cc(Cl)ccc34)CC2)cc1`?
LMP1 NFkB inh: 47.1*; HSP90 inh: 2.1; LGR2 inh: 6.2; aDG glyco up: 0.6; TROY NFkB inh: 3.7; TWEAK-Fn14 inh: 24.6

How did CN1CCN(C(=O)C[C@H]2CC[C@@H]3[C@H](COC[C@@H](O)CN3Cc3ccc(Oc4ccccc4)cc3)O2)CC1 do in these assays?
LGR2 inh: -9.1

What do the screens show for `CCC1=C(CC2NCCc3ccccc32)CC2c3cc(OC)c(OC)cc3CCN2C1` (configuration not stated)?
LMP1 NFkB inh: -1.7; LGR2 inh: 70.5*; aDG glyco up: -0.3; TROY NFkB inh: 35.6; TWEAK-Fn14 inh: 41.2

How did CNC[C@H]1Oc2ccc(NC(=O)NC(C)C)cc2CC(=O)N([C@H](C)CO)C[C@H]1C do in these assays?
LGR2 inh: 2.8

What do the screens show for `CC1CC(=O)c2c(cc3c(-c4c(O)cc(O)c5c(O)c6c(cc45)OC(C)CC6=O)c(O)cc(O)c3c2O)O1` (configuration not stated)?
LMP1 NFkB inh: 27.2; HSP90 inh: 2.7; aDG glyco up: 0.9; TROY NFkB inh: 1.4; TWEAK-Fn14 inh: 77.6*

Results for COc1ccc(C2SCCN2C(=O)c2ccc([N+](=O)[O-])cc2)cc1 (configuration not stated) ?
LMP1 NFkB inh: 42.2*; HSP90 inh: 1.7; LGR2 inh: 23.8; aDG glyco up: -0.2; TROY NFkB inh: -4.0; TWEAK-Fn14 inh: -15.4

What do the screens show for `CN(C)c1ccc(CC(=O)N2CCCC(c3cc(C(=O)Nc4ccc(C(C)(C)C)cc4)no3)C2)cc1` (configuration not stated)?
LGR2 inh: 17.4; aDG glyco up: 1.7; TROY NFkB inh: 38.4; TWEAK-Fn14 inh: 79.2*

How did Cc1cc(C(=O)Nc2ccc3c(c2)C(=O)N(C)[C@@H]2CC[C@H](CC(=O)NCC(F)(F)F)O[C@@H]2CO3)no1 do in these assays?
LGR2 inh: -8.5

What do the screens show for `CNC[C@@H]1Oc2cc(C#Cc3ccc(OC)cc3)ccc2S(=O)(=O)N([C@@H](C)CO)C[C@H]1C`?
LGR2 inh: -3.6

Results for CC(=O)Nc1cccc(-c2cc(NC(C)=O)c3ncc(-c4ccc(F)cc4)n3c2)c1 ?
LGR2 inh: 8.5; aDG glyco up: -0.1; TROY NFkB inh: 90.6*; TWEAK-Fn14 inh: 100.2*

Results for C[C@@H]1CN([C@@H](C)CO)C(=O)c2cc(-c3ccc(F)cc3)cnc2O[C@@H]1CN(C)C(=O)c1ccccc1F ?
LGR2 inh: 15.4

How did COc1ccc(S(=O)(=O)N2CCCC(C(=O)NCc3ccco3)C2)cc1OC (configuration not stated) do in these assays?
LMP1 NFkB inh: -2.1; HSP90 inh: -4.0; LGR2 inh: 5.4; aDG glyco up: -0.2; TROY NFkB inh: 3.5; TWEAK-Fn14 inh: 8.6

Results for C=CCN1C=CC(=C/C=C(/C#N)C(=O)OCC)C=C1 ?
LMP1 NFkB inh: 3.7; HSP90 inh: 2.3; aDG glyco up: 0.3; TROY NFkB inh: -21.9; TWEAK-Fn14 inh: 50.5*

What do the screens show for `N#Cc1cc2c(nc1SCC(=O)N1CCCCC1)CCCC2`?
LMP1 NFkB inh: -5.8; HSP90 inh: -1.6; aDG glyco up: 0.2; TROY NFkB inh: 2.1; TWEAK-Fn14 inh: -6.9

How did Cc1ccc(C(=O)NC(=S)Nc2ccc(Oc3ccc(Cl)cc3)cc2)cc1 do in these assays?
LMP1 NFkB inh: -3.1; HSP90 inh: 0.7; aDG glyco up: 0.0; TROY NFkB inh: 50.8*; TWEAK-Fn14 inh: 1.2

Results for C/C(=C\c1ccc(Br)cc1)C(=O)c1c(C)cc(C)[nH]c1=O ?
LMP1 NFkB inh: 18.6; HSP90 inh: -1.0; LGR2 inh: 44.1; aDG glyco up: 0.0; TROY NFkB inh: 45.1; TWEAK-Fn14 inh: 52.0*

Results for CS(=O)(=O)N1CCc2cc(-c3csc(NC(=O)Cc4cccs4)n3)ccc21 ?
LMP1 NFkB inh: 9.6; HSP90 inh: -2.8; aDG glyco up: 0.0; TROY NFkB inh: 18.6; TWEAK-Fn14 inh: 79.9*

Screening results: PubChem, several laboratories
